The values that follow come from PubChem BioAssay (NCATS).

The nature of test [1]: qHTS to identify inhibitors of the type 1 interferon - major histocompatibility complex class I in skeletal muscle: primary screen against the NCATS LOPAC collection (AID 1347405).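 Also: lytic HiBiT luminescence reporting HLA-B protein level.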 Also: potency is read from the fitted curve at half-maximal effect. Summed up: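 CRISPR-engineered immortalized human myoblasts (C25cl48) with HiBiT fused to endogenous HLA-B*08:01, stimulated with 4 ng/ml IFN-beta. LOPAC compounds tested as a 7-point 1:4.3 titration (top 46 uM final), 24 h at 37 C; lytic HiBiT luminescence read.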

A short description of test [2]: qHTS for inhibitors of adenylyl cyclases using a fission yeast platform: a pilot screen against the NCATS LOPAC library (AID 1347410). The method, boiled down: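 Read-out: fbp1-GFP fluorescence by laser scanning cytometry (488 nm laser), a gain of signal when AC/cAMP-PKA signalling is inhibited. Strain CHP2027 expressing AC9, GNAS and PDE4D2; compounds at up to 57 µM; 18 h, 30C.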
On the technique in general: qHTS replaces the single test concentration by a dilution series.

A short description of test [3]: Validation qHTS assay for inhibitors of Activation Induced Cytidine Deaminase (AID): UDG Counterscreen signal (AID 1347427). The method, boiled down: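 Counterscreen read of UDG activity (2 U/mL, 4/3x) in the FRET deamination format with AID (1 uM, 4/3x), DJC20/DJC23 substrates (250 nM, 4x), 4 h at room temperature. NaOH stop, fluorescence at 560 ex/665 em.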

Inconclusive results are not listed. Where a call stands in place of a potency, no number is given. Activity calls are given as the source filed them. Calls follow the shape of the dose curve; as a rule, active = well fitted curve in the direction sought with a large enough effect; inconclusive = small, poorly fitted or top-dose-only effect, or another doubt; inactive = no such curve, though single readings can be large; an effect the other way counts as inactive or inconclusive.

On to `CCc1ccc2c(-c3cccc(Cl)c3)nc(=O)n(CC)c2n1`, for which the Potency result in test [1] and in test [3] was “inactive” throughout. For the same molecule, the call in test [2] was inactive.

As to `CCCOC(=O)c1c(-c2ccccc2)nc(CC)c(C(=O)SCC)c1CCC`, the Potency entry in test [1] and in test [3] was “inactive” throughout. Besides, in test [2], the call was inactive.

For the molecule `O=C(O)c1cc(=O)cc(C(=O)O)[nH]1`, the Potency result in test [1] and in test [3] was “inactive” in each case. Further, the molecule was classed as inactive in test [2].

On to `CCCCCCCCCCC/C=C\C(C)(C)/C=C\CCCC(=O)O`, for which the Potency entry in test [1] and in test [3] was “inactive” each time. Also, the molecule was called inactive in test [2].

Consider `N[C@@H](CS(=O)O)C(=O)O`, for which the Potency entry in test [1] and in test [3] was “inactive” in each case. The molecule was classed as inactive in test [2].

As for `O=c1[nH]ccc2c(O)cccc12`, the Potency result in test [1] and in test [3] was “inactive” throughout. Moreover, the result in test [2] was inactive.

Take `CNc1ncnc2c1ncn2[C@H]1C[C@H](OP(=O)(O)O)[C@@H](COP(=O)(O)O)O1`: the Potency result in test [1] and in test [3] was “inactive” throughout. Moreover, the outcome in test [2] was inactive.

Regarding `C[C@](Cc1ccc(O)c(O)c1)(NN)C(=O)O`, the Potency result in test [1] and in test [3] was “inactive” in each case. Also, the result in test [2] was inactive.

Consider `COc1ccc2c(c1)c(CC(=O)O)c(C)n2C(=O)c1ccccc1`, for which the Potency result in test [1] and in test [3] was “inactive” throughout. In test [2], the result was inactive.

For `NCCCNCCCCNCCCN`, the Potency result in test [1] and in test [3] was “inactive” throughout. For the same molecule, in test [2], the call was inactive.

For `CCCCCCCCCC(=O)NC(CN1CCOCC1)[C@H](O)c1ccccc1` (some centres not stated), the Potency result in test [1] and in test [3] was “inactive” in each case. Further, in test [2], the outcome was inactive.

Consider `NCCCCN=C(N)N`, for which the Potency entry in test [1] and in test [3] was “inactive” throughout. For the same molecule, the outcome in test [2] was inactive.

Regarding `C/C(=C\c1ccc(C(=O)O)cc1)c1ccc2c(c1)C(C)(C)CCC2(C)C`, the Potency result in test [1] and in test [3] was “inactive” each time. The outcome in test [2] was inactive.

With `Oc1ccc(/C=C/c2ccc(/C=C/c3ccc(O)cc3)c(Br)c2)cc1`, the Potency entry in test [1] and in test [3] was “inactive” each time. Further, the call in test [2] was inactive.

With `Cc1nc2c(OCc3ccccc3)cccn2c1CC#N`, the Potency result in test [1] and in test [3] was “inactive” in each case. In test [2], the call was inactive.

As for `O=C(O)c1ccccc1Nc1ccccc1`, the Potency entry in test [1] and in test [3] was “inactive” throughout. The molecule was classed as inactive in test [2].

As to `N=C(N)c1ccc(N)cc1`, the Potency result in test [1] and in test [3] was “inactive” each time. In addition, the result in test [2] was inactive.

`N[C@H](C(=O)O)[C@H]1C[C@@H]1C(=O)O`: the Potency entry in test [1] and in test [3] was “inactive” in each case. The molecule was classed as inactive in test [2].

Consider `C=CCN1CCc2c(cc(O)c(O)c2Cl)C(c2ccccc2)C1` (configuration not stated), for which the Potency result in test [1] and in test [3] was “inactive” each time. The outcome in test [2] was inactive.

For `CCCn1c(=O)c2[nH]c(-c3ccc(S(=O)(=O)O)cc3)nc2n(CCC)c1=O`, the Potency entry in test [1] and in test [3] was “inactive” each time. Besides, the result in test [2] was inactive.

As for `COc1cc(CC(=O)O)ccc1O`, the Potency result in test [1] and in test [3] was “inactive” in each case. In test [2], the call was inactive.

With `C[C@@H](NCCc1ccc(O)cc1)[C@@H](O)c1ccc(O)cc1`, the Potency result in test [1] and in test [3] was “inactive” each time. Besides, the result in test [2] was inactive.

Consider `NC1CCN(O)C1=O` (configuration not stated), for which the Potency entry in test [1] and in test [3] was “inactive” throughout. Besides, the call in test [2] was inactive.

On to `O=C(OCCN1CCOCC1)C1(c2ccccc2)CCCCC1`, for which the Potency result in test [1] and in test [3] was “inactive” throughout. The call in test [2] was inactive.

With `NC(=O)CNCCC(c1ccccc1)c1ccccc1`, the Potency entry in test [1] and in test [3] was “inactive” each time. Further, the call in test [2] was inactive.

Regarding `COc1cc(C(O)C(=O)O)ccc1O` (configuration not stated), the Potency entry in test [1] and in test [3] was “inactive” in each case. The outcome in test [2] was inactive.

On to `C=C1C[C@@]23CC[C@H]4[C@@](C)(CCC[C@@]4(C)C(=O)OC4OC(CO)C(O)C(O)C4O)[C@@H]2CC[C@]1(OC1OC(CO)C(O)C(O)C1OC1OC(CO)C(O)C(O)C1O)C3` (some centres not stated), for which the Potency result in test [1] and in test [3] was “inactive” in each case. The result in test [2] was inactive.

In the case of `COC(=O)C(N)Cc1ccc(Cl)cc1` (configuration not stated), the Potency result in test [1] and in test [3] was “inactive” each time. Moreover, the molecule was classed as inactive in test [2].

On to `COc1cc(C(O)CO)ccc1O` (configuration not stated), for which the Potency entry in test [1] and in test [3] was “inactive” throughout. Moreover, the result in test [2] was inactive.

On to `O=c1[nH]c2cc(Cl)ccc2c(O)c1-c1ccc(Oc2ccccc2)cc1`, for which the Potency in test [1] is 8.91 µM (active). Also, in test [2], the result was inactive. In test [3], the Potency entry is “inactive”.

`NC[C@@H]1O[C@H](c2ccccc2)Cc2c1ccc(O)c2O`: the Potency entry in test [1] and in test [3] was “inactive” throughout. Also, in test [2], the result was inactive.

On to `CN(C)CCC(c1ccc(Br)cc1)c1ccccn1` (configuration not stated), for which the Potency result in test [1] and in test [3] was “inactive” throughout. The molecule was classed as inactive in test [2].

Take `C#CC(N)CCC(=O)O` (configuration not stated): the Potency result in test [1] and in test [3] was “inactive” in each case. The outcome in test [2] was inactive.

For the molecule `Nc1ccc2c3c(cccc13)C(=O)NC2=O`, the Potency result in test [1] and in test [3] was “inactive” in each case. In addition, the outcome in test [2] was inactive.

As to `OC1(c2ccc(Cl)cc2)CCN(Cc2c[nH]c3ccccc23)CC1`, the Potency result in test [1] and in test [3] was “inactive” in each case. Moreover, the result in test [2] was inactive.

With `COc1cccc(OC)c1OCCNCC1CSc2ccccc2O1` (configuration not stated), the Potency entry in test [1] and in test [3] was “inactive” in each case. In test [2], the molecule was classed as inactive.

Consider `Nc1ncnc2c1ncn2C1CCCO1` (configuration not stated), for which the Potency entry in test [1] and in test [3] was “inactive” in each case. For the same molecule, the molecule was classed as inactive in test [2].

For the molecule `O=C(O)[C@H]1NCCC[C@H]1C(=O)O`, the Potency entry in test [1] and in test [3] was “inactive” each time. Also, in test [2], the outcome was inactive.

Consider `CN1CCc2cc(Cl)c(O)cc2[C@@H](c2ccccc2)C1`, for which the Potency result in test [1] and in test [3] was “inactive” each time. Besides, the outcome in test [2] was inactive.

Consider `O=C1OC(=O)C2C3CCC(O3)C12` (configuration not stated), for which the Potency entry in test [1] and in test [3] was “inactive” each time. For the same molecule, in test [2], the call was inactive.

As to `NC(N)=[N+]1CCc2ccccc2C1`, the Potency result in test [1] and in test [3] was “inactive” each time. Further, in test [2], the call was inactive.

Turning to `Oc1cc(O)c2c(c1)O[C@H](c1ccc(O)c(O)c1)[C@@H](O)C2`, the Potency entry in test [1] and in test [3] was “inactive” each time. Also, the call in test [2] was inactive.

As to `CC(=O)C(C)=O`, the Potency entry in test [1] and in test [3] was “inactive” each time. Further, the molecule was classed as inactive in test [2].

In the case of `NCC(O)(CS(=O)(=O)O)c1ccc(Cl)cc1` (configuration not stated), the Potency result in test [1] and in test [3] was “inactive” each time. For the same molecule, the result in test [2] was inactive.
